Arbovirus anti = blocks arbovirus infection. inhibition, % at 10 µM. hit rate 0.37% among 200,000. arbovirus infection cell-based antiviral screen; in the data active = inhibition above about 30%
Efa HMGR inh = E. faecalis class II HMG-CoA reductase inhibition | purified E. faecalis HMGR, NADPH absorbance 340 nm kinetic | hit rate 0.41% among 190,000 | inhibition, % at 10 µM;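 active = inhibition above a set limit, the median over all tested compounds plus 3 SD, cut at about 9.5% in these data; inconclusive = no clear call, values can overlap the other calls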;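 also: enzyme runs in reverse so mevalonate oxidation gives rising NADPH absorbance; 0% = complete reaction with DMSO and 100% = background rate lacking mevalonate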
p47phox inh = blocks human p47phox regulatory protein of NADPH oxidases. inhibition, % at 24.7 µM. hit rate 0.53% among 220,000. p47phox/p22phox peptide binding, fluorescence polarization, 2 h. AID 1274;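 active = inhibition above about 30%, limit read from the data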;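 also: 0% = p47phox with labelled peptide and 100% = labelled peptide alone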
Target sequence (P14598 whole entry, looked up): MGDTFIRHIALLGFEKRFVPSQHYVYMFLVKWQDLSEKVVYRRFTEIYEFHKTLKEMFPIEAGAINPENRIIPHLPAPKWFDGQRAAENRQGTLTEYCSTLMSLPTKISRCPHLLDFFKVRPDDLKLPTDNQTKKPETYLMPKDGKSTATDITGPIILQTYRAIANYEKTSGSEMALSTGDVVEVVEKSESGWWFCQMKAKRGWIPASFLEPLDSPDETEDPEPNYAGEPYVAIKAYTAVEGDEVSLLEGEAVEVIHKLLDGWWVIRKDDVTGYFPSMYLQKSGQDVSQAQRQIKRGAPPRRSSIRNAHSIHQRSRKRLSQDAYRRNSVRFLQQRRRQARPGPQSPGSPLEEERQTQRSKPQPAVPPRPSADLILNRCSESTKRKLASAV
DTT redox prof = compounds producing H2O2 with reducing agent – biochemical, NIH compound library profiling, artefact control for MLSCN library redox annotation, primary screen; DTT-dependent redox cycling H2O2, phenol red/HRP absorbance; 100% = 100 µM peroxide control, 0% = buffer; activation, % at 10 µM; hit rate 0.03% among 200,000; AID 878;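 active = activation of at least 50% relative to the plate's high and low controls in the primary single-dose screen; inactive = activation below 50%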;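 also: compound incubated with DTT at 0.8 mM final as the reducing agent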
Autophagy mod = autophagy modulation, high-content screen; hit rate 0.98% among 190,000; calls only at 10 µM (by protocol); MEF GFP-LC3 puncta imaging; test concentration mostly 10 µM; AID 463193;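 active = percentage of spot-positive cells more than 3 SD above its plate mean, without a fluorescence outlier flag or 80% toxicity; inconclusive = no clear call, values can overlap the other calls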;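 also: spot-positive cell cutoff set from DMSO-treated cells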
Ins promoter up = MIN6 insulin promoter up-regulation; hit rate 0.3% among 190,000; MIN6 insulin promoter-GFP reporter, high-content imaging; stronger effect = higher value; AID 1625; z-score at 5 µM;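 active = z-score above 3 at 5 µM with at least 500 cells counted in the well; inconclusive = wells under 500 cells, flagged as cytotoxic or low count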
* marks the source's active call; other numbers are inactive results; i = inactive; u = inconclusive; x = not tested or not shown; + = active, no number. Rows were chosen to be rich in hits. Some 2.2% of all compounds tested hit in one or more screens of this group.

SMILES | Arbovirus anti | Efa HMGR inh | p47phox inh | DTT redox prof | Autophagy mod | Ins promoter up
C[N+]1(CC(=O)Nc2ccccc2Cl)CCN(C(=O)c2cccs2)CC1 | -1.0 | -1.9 | 93.6* | 0.2 | i | x
COc1ccc2nc(NC(=O)C3CCN(S(=O)(=O)c4cnc[nH]4)CC3)sc2c1 | 15.3 | -4.9 | 4.3 | -2.6 | i | 0.11
Cc1ccc(-c2csc3ncnc(Sc4nnc(CN5CCCCCC5=O)o4)c23)cc1 | -25.8 | -6.0 | -16.8 | -0.6 | + | 0.74
CCOC(=O)c1ccc(NC(=O)Cn2ncc(Cl)c(Cl)c2=O)cc1 | -37.8 | 2.6 | 10.2 | x | + | u
CCOc1ccccc1NC(=S)NCC1CCCO1 (centres undefined) | 12.1 | -5.2 | -11.6 | -0.3 | i | 0.61
COc1ccc(-c2cn(-c3ccc(C)cc3C)c(=O)[nH]2)cc1OC | 10.3 | -2.1 | -1.4 | -1.3 | i | 0.35
O=C1CN(C(=O)CNC(=O)c2ccccc2Cl)c2ccccc2N1 | 7.3 | -0.3 | -12.6 | -0.3 | i | 1.15
CC1CC(C)CN(c2nc3c(c(=O)[nH]c(=O)n3C)n2CCSc2nc3ccccc3o2)C1 (centres undefined) | -0.4 | x | x | x | x | x
O=C(CCCN1C(=O)/C(=C/c2cccs2)SC1=S)Nc1cccc(C(=O)O)c1 | 38.1* | -4.5 | -6.5 | 0.0 | i | -0.02
COc1ccccc1-n1c(SCC(=O)Nc2ccc(F)cc2)nc2c(c1=O)SCC2 | 9.3 | -7.9 | -14.2 | -0.4 | i | 0.38
COc1ccc2cc(C3NC(=O)c4ccccc4N3)c(Cl)nc2c1 (centres undefined) | 4.4 | 18.9* | -7.8 | -0.1 | i | 0.05
CCC1=NN2C(=N)/C(=C\c3cccn3-c3ccc(C)cc3C)C(=O)N=C2S1 | 39.4* | -6.8 | -40.2 | -0.2 | i | -0.12
Cc1cccc(OCCCC(=O)Nc2nc3ccccc3[nH]2)c1 | -3.0 | -0.5 | 2.9 | -0.2 | + | 0.09
O=C(c1ccc([N+](=O)[O-])cc1)N(Cc1ccc(Br)cc1)N1C(=O)CCCC1=O | 2.0 | -0.3 | -6.8 | 0.2 | + | 0.98
O=[N+]([O-])/C(C(=C(Cl)Cl)N1CCN(Cc2ccccc2)CC1)=C1\NCCN1Cc1ccc(Cl)nc1 | -3.2 | -4.3 | -8.0 | -0.3 | i | -0.3
Cc1ccc(-n2c(C(C)C)nc3oc4ccccc4c(=O)c3c2=O)cc1 | x | x | -4.2 | x | x | -1.02
CCC(=O)NC1=C(Cl)C(=O)C(NC(=O)CC)=C(Cl)C1=O | x | x | 49.6* | x | x | -0.28
Cc1csc(NC(=O)c2ccc(C)c(S(=O)(=O)N3CCCCC3)c2)n1 | 31.0* | -6.2 | -13.4 | 1.8 | i | -0.95
CCc1cc2c(=O)c(-c3cscn3)coc2c(CN(C)C)c1O | 38.5* | 1.6 | -18.2 | 3.1 | i | -0.46
Cc1ccc(O)c(C2=Nc3ccccc3N=C(c3cccc([N+](=O)[O-])c3)C2)c1 | 2.5 | -0.6 | -8.1 | -0.5 | i | -0.43
Cc1nc(CS(=O)c2ccc(Cl)cc2)cc(NCc2ccc(Cl)cc2Cl)n1 (centres undefined) | 85.0* | -6.5 | 0.4 | -0.1 | i | -1.53
Cc1csc(NC(=O)c2ccc(C)c(S(=O)(=O)N3CCOCC3)c2)n1 | 6.7 | 0.2 | -4.7 | -0.8 | i | 0.76
Cc1c(CN(C)C(=O)/C=C/c2ccc([N+](=O)[O-])cc2)cnn1C | 1.3 | 0.1 | -7.3 | 0.6 | i | -0.28
Cc1nc(NCc2ccc3c(c2)OCO3)c2nnn(Cc3ccccc3)c2n1 | 2.7 | 0.2 | 7.2 | -2.8 | + | -0.59
CCOC(=O)C1CCCN(C(=O)Nc2ccccc2)C1 (centres undefined) | 5.6 | -2.4 | -21.4 | 1.0 | i | -0.18
SMILES | Arbovirus anti | Efa HMGR inh | p47phox inh | DTT redox prof | Autophagy mod | Ins promoter up
N#Cc1c(NC(=S)NC(=O)c2ccccc2)sc2c1CCCC2 | 11.3 | 1.3 | -6.2 | -0.1 | i | 0.01
COc1ccc(C2=CC(c3ccc(Cl)cc3)n3cnnc3N2)cc1OC (centres undefined) | 49.7* | 4.2 | -11.9 | 0.5 | i | -1.22
COC(=O)c1cccc(-c2ccc(C(c3c(C)[nH][nH]c3=O)c3c(C)[nH][nH]c3=O)o2)c1 | -9.8 | 4.5 | -11.8 | -0.2 | i | -0.13
CCNC(=S)N1CCn2cccc2C1c1ccc(F)cc1 (centres undefined) | 2.4 | -4.1 | 40.2* | -0.2 | i | -0.97
Cc1ccccc1N(CC(=O)N/N=C/c1ccc(N(C)C)cc1)C(=O)c1ccccc1 | -5.2 | -3.8 | -122.5 | -0.3 | i | 1.34
CCN(CC)S(=O)(=O)c1ccc(C(=O)NCC(c2ccc(OC)cc2)N2CCOCC2)cc1 (centres undefined) | -1.5 | -1.8 | -3.7 | -0.4 | i | -0.35
CN(Cc1ccc(F)cc1)C(=O)c1ccc2c(c1)NC(=O)CS2 | -1.1 | 11.8* | -7.0 | 0.1 | i | -0.61
Cc1cccc(C)c1C(=O)N[C@@H](Cc1ccccc1)C(=O)O | 5.0 | 1.4 | -5.0 | 6.4 | i | -0.21
O=C(COC(=O)[C@H](Cc1ccccc1)NC(=O)c1cccs1)Nc1c(Cl)cccc1Cl | -2.3 | -5.1 | -38.1 | -0.1 | i | -0.89
CCC(=O)c1ccc(OCC(O)Cn2nnc3ccccc32)cc1 (centres undefined) | 0.3 | -1.8 | 1.2 | -0.1 | i | 1.27
ClCC1NCC(c2ccccc2Cl)c2c1[nH]c1ccccc21 (centres undefined) | 9.2 | -0.7 | -24.7 | 0.1 | i | 0.03
CCOc1ccc2ccccc2c1C(=O)N1CCN(c2ccccc2)CC1 | -15.2 | 3.0 | -4.8 | 2.7 | + | -0.15
CN(CCC#N)C(=O)COC(=O)c1ccc(CNS(=O)(=O)c2ccc(F)c(Cl)c2)cc1 | 3.9 | -2.0 | 2.8 | 0.5 | i | -0.11
CCOC(=O)N1CCC(N(CCOC)C(=O)Nc2ccc(Cl)c(Cl)c2)CC1 | 1.0 | -4.2 | -2.9 | 0.4 | + | -0.28
Nc1ccc2c(c1)OC1(CCCC1)O2 | -9.4 | -1.9 | 13.8 | -0.4 | i | 0.17
O=[N+]([O-])/C(=C\Nc1ccccc1)S(=O)(=O)c1ccccc1 | 1.0 | -1.3 | -13.5 | -4.4 | i | 0.58
CN(C)CCN=Cc1c(O)n(Cc2ccc3c(c2)OCO3)c(=O)c2ccccc12 | 14.9 | -2.0 | -5.5 | -0.2 | i | -1.16
C/C=C(/C)C(=O)Nc1cccc(C2=NOC3(C2)C[C@H](C(N)=O)N(C(=O)c2ccc(Cl)cc2)C3)c1 (some centres undefined) | x | x | 42.3* | x | x | 0.55
CC(C)(C)NS(=O)(=O)c1cc(C(=O)Nc2sccc2C#N)ccc1Cl | 11.8 | -7.3 | -100.5 | -0.2 | i | 0.34
Cc1cccc2[nH]c(SCC(=O)O)nc12 | 1.5 | -2.5 | -8.4 | 0.1 | i | 0.68
COc1ccc(C(=O)NNC2=Nc3cccc4cccc2c34)cc1 | 1.4 | -2.9 | -7.7 | 0.6 | + | -0.15
CCC(C)c1ccc(NC(=O)COC(=O)c2nc3nccc(C)n3n2)cc1 (centres undefined) | -1.9 | -5.1 | -18.2 | -0.6 | i | -0.59

Screens: PubChem BioAssay, several laboratories
